AI-2 QS mod – modulators of Vibrio harveyi AI-2 quorum sensing system; activity change, % at 7.5 µM; AID 2094; actives 0.4% (n = 300,000); Vibrio harveyi JMH597 AI-2 luminescence/OD600 ratio, 9 h; hits give low values; strain lacks LuxN and CqsS sensors; 0 = neutral-control median; in the data active = activity change below about -75%, passing the limit was not always enough; inconclusive = no clear call, values can overlap the other calls;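 also: luminescence divided by OD600 gain over 9 h not by final OD600 alone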
eIF4H inh – inhibitors of RNA binding by human eIF4H; inhibition, % at 35 µM; Q15056; actives 0.94% (n = 290,000); eIF4H fluorescence polarization binding assay; AID 2012;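 also: calls also rest on retests at 20 µM and on dose response follow-up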
PHOSPHO1 block – blocks human PHOSPHO1 phosphatase activity | Q8TCT1 | recombinant PHOSPHO1, absorbance phosphatase assay | inhibition, % at 13.3 µM | actives 1.1% (n = 290,000); in the data active = inhibition above about 60%
MLLE-PAM2 inh – blocks PAM2 peptide binding to the PABP1 MLLE domain. AID 588489. inhibition, % at 20 µM. GST-MLLE / FITC-PAM2 fluorescence polarization. actives 0.36% (n = 360,000); in the data active = inhibition above about 35%, passing the limit was not always enough;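 also: plate controls were DMSO wells with GST-MLLE for no effect and wells lacking GST-MLLE protein for full effect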
Target sequence (P11940 whole entry, looked up, the tested form may be a part): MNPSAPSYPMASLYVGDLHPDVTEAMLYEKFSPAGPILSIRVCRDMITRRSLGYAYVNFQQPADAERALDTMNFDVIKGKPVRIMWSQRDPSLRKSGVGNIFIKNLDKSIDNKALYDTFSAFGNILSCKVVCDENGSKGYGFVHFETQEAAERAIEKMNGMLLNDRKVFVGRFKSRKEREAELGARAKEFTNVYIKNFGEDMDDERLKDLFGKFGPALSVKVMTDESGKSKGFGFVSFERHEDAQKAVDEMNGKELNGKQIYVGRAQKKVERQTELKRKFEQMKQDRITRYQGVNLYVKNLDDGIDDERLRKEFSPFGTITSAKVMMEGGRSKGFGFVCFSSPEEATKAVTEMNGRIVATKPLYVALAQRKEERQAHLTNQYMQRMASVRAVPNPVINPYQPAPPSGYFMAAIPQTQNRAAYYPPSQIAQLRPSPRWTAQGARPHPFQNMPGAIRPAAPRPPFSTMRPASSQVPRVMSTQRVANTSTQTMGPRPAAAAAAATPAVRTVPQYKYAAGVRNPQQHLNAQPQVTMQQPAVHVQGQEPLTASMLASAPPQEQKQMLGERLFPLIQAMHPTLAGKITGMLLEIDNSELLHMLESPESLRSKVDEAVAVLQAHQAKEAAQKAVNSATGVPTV
ABCB6 inh MLPCN – inhibitors of human ABC transporter ABCB6 | fluorescence ratio to DMSO, % at 10 µM | K562-ABCB6 porphyrin accumulation, flow cytometry, 1 h; hits give low values | AID 602162 | Q9NP58 | actives 0.19% (n = 360,000);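 active = fluorescence ratio to DMSO below 75%, the collection mean minus 3 SD; inconclusive = too few cells collected in the well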;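 also: signal is porphyrin accumulated inside mitochondria; 100% equals median channel fluorescence of DMSO control wells; lower ratio means ABCB6 inhibition with less porphyrin fluorescence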
PABP polyA inh – PABP-poly(A) binding inhibition; P11940; actives 1% (n = 290,000); PABP-poly(A) RNA binding, fluorescence polarization; calls only at 35 µM;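 also: calls also rest on retests at 20 µM and on dose response follow-up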
An asterisk follows results filed as active; i = inactive; ? = inconclusive; . = no result shown; + = active, no number. In the library only some 2.6% were active in any assay of this set; here they are far more common. Unless noted, no rule for the calls is given here.

SMILES	AI-2 QS mod	eIF4H inh	PHOSPHO1 block	MLLE-PAM2 inh	ABCB6 inh MLPCN	PABP polyA inh
COc1ccc(Cc2c(C3CCCCC3)nc3c(C)cc(Br)cn23)c(C)c1	.	.	.	66	89	.
CCCSc1nc2sc3c(c2c(=O)[nH]1)CC(C)(CC)OC3 (stereo not given)	15	0	16	-40	96	i
Cc1cc2cc(CNC(=O)c3ccc(Br)o3)ccc2n1C	-3	31	31	62*	111	i
O=C1CC(=O)N(Cc2ccco2)C(=O)N1	20	?	36	-105	105	i
C(=C\c1ccc2nncn2c1)/c1ccccc1	.	.	.	-57	109	.
COCCN1C[C@@H](CO)O[C@@H](n2cnc3c(NC(C)C)ncnc32)C1	.	.	.	3	94	.
O=C1c2ccccc2C(c2nnnn2-c2ccc3c(c2)OCCO3)N1Cc1cccc(F)c1 (stereo not given)	.	.	.	.	96	.
OC(c1ccc(-c2ccccc2)cc1)c1ncc(-c2ccc(F)cc2)[nH]1 (stereo not given)	.	.	.	-8	101	.
CN1C(=O)N(C)C2C1NC(=O)N2C (stereo not given)	15	4	11	9	.	i
Cc1noc(C)c1CSc1nnc(-c2ccccc2)n1N	56	-11	97*	-11	97	i
COc1cc(OC)cc(C2=Cc3ccccc3C(CC(=O)c3ccco3)N2c2ccc(-c3cccnc3)cc2)c1 (stereo not given)	.	.	.	.	105	.
CN(C)S(=O)(=O)c1cccc(NC(=O)CSc2ncnc3ccccc23)c1	-46	5	20	-20	99	i
O=C(O)c1ccccc1N=Cc1c(O)n(-c2nccs2)c(=O)c2ccccc12	16	7	-21	-3	95	i
Clc1ccc(CN2CCC(c3nc4ccc(Cl)cc4[nH]3)CC2)cc1	2	-2	22	-21	107	i
CN(C)c1ccc(CNc2nc3cc(-c4ccc(F)cc4)sc3c(=O)n2C)cc1	.	.	.	-5	94	.
Cc1ccc(Nc2nc(C)cs2)cc1	11	0	65*	-57	104	i
Cc1ccc(CNC(=O)NCc2ccccc2)cc1	-49	-10	58	6	95	i
Cc1cccc(NC(=O)CSc2nnc(-c3ccco3)c(-c3ccco3)n2)c1C	9	91*	24	33	102	+
N#CC1=C(N)n2c(s/c(=C\c3ccco3)c2=O)=C(C#N)C1c1ccco1 (stereo not given)	23	99*	13	-46	140	+
Cc1c(C(=O)Nc2c(C)n(C)n(-c3ccccc3)c2=O)oc2ccc(Cl)cc12	6	-4	71*	-2	94	i
Nc1c(S(=O)(=O)O)cc(NC(=O)c2ccccc2)c2c1C(=O)c1ccccc1C2=O	-1	?	29	17	110	+
CC(C)(C)c1ccc(/C=C2\Oc3cc(O)ccc3C2=O)cc1	20	-2	14	-51	99	i
CN(C)S(=O)(=O)c1ccc(NC(=O)/C=C/c2ccccc2Cl)cc1	-93*	9	12	-10	103	i
CC(=O)Nc1cncc(-c2cccc(S(C)(=O)=O)c2)n1	.	.	.	-1	95	.
CCN(CC)c1nc2cc(OC)ccc2cc1C#N	14	?	0	-9	164	+
SMILES	AI-2 QS mod	eIF4H inh	PHOSPHO1 block	MLLE-PAM2 inh	ABCB6 inh MLPCN	PABP polyA inh
CCCCCCN1C[C@@H](O)[C@H](n2cc(COC(=O)c3ccccc3)nn2)C[C@@H]1c1ccc(OC)cc1	.	.	.	-9	88	.
COc1ccc(/C=C/C(=O)C2C(=O)C=C(C)OC2=O)cc1O (stereo not given)	9	12	4	-16	68*	i
Cc1ccccc1NC(=O)CSc1nnc(-c2ccco2)n1N	15	.	.	33	97	.
Cc1nc(-c2ccccc2)sc1C(=O)NS(=O)(=O)c1ccc(CN2CCN(c3ccccc3)CC2)cc1	.	.	.	.	98	.
O=C(O)c1cc(-c2ccc(/C=c3\sc4nc5ccc(Br)cc5n4c3=O)o2)ccc1Cl	17	55*	-78	.	.	+
Cc1ccc(C)c(Nc2nc3nonc3nc2N2CCOCC2)c1	25	2	61*	7	98	i
Cc1ccc(SC[C@H](C)CN2CCC(NC(=O)OCc3ccccc3)CCC2=O)cc1 (stereo not given in full)	.	.	.	.	95	.
COC(=O)C(C)Sc1nnc(Cc2cc(=O)[nH]c(=O)[nH]2)n1-c1ccc(Cl)cc1 (stereo not given)	8	79	39	24	95	i
Cc1ccoc1C(=O)NCCNC(=O)c1occc1C	33	.	.	4	97	.
O=C(O)C1Nc2c(C(F)(F)F)ccc(Cl)c2C2C=CCC12 (stereo not given)	-7	42	23	10	110	i
COc1ccc(OC)c(N2Cc3cc(C)c(C)cc3C2)c1	25	105*	0	-22	102	i
COCCNS(=O)(=O)c1ccc2c(c1)oc(=O)c1cc(S(=O)(=O)NCCOC)ccc12	31	-1	12	.	.	+
O=C(O)c1ccc(N/N=C/c2ccc(-c3cccc(Cl)c3)o2)cc1	-94*	23	23	-7	96	i
O=C(Nc1nnc([C@H]2C[C@H](O)[C@@H](CO)O2)s1)c1ccc(Oc2ccccc2)cc1	.	.	.	10	100	.
O=C1COc2ccc(S(=O)(=O)Nc3ccc4c(c3)OCO4)cc2N1	-69	-9	4	-10	101	i
CSc1nc(NCc2ccco2)c2sc3nc(C(C)C)c4c(c3c2n1)CC(C)(C)OC4	24	-19	27	-14	102	i
CCc1ccccc1NCC(=O)Nc1ccccc1C(=O)OC	8	+	-4	2	99	i
CC(=O)Nc1ccc(SCCN2CC[C@@H](C(C)(C)C)CCC2=O)cc1	.	.	.	41*	96	.
Cc1cccc([C@@H](NC(=O)OC(C)(C)C)C(=O)OC(C)(C)C)c1	.	.	.	-13	68*	.
O=C(c1cc(COc2cccc3cnccc23)on1)N1CCCC(CCCO)C1 (stereo not given)	?	-8	63*	1	90	i
O=C(/C=C/c1ccco1)NC(=S)Nc1cc(C(F)(F)F)ccc1N1CCOCC1	41	79	0	-4	103	+
Cn1cnnc1SCC(=O)N1CCC(Cc2ccccc2)CC1	23	-7	63*	-30	103	i
COc1ccc(NC(=S)NC(=O)c2ccccc2)cn1	-27	7	.	42*	99	i
O=S(=O)(Nc1ccc(C(F)(F)F)cc1)c1cccs1	-85*	8	6	7	100	i
COc1ccc2cc(C3=CC(=O)CC(C)(C)C3=O)ccc2c1	.	.	.	-20	97	.
CCOC(=O)C1(C)CCN1C(=O)c1ccc(C)cc1 (stereo not given)	.	.	.	-12	99	.
CCCn1c(SCC(=O)c2ccc3c(c2)OCCO3)n[nH]c1=O	7	1	17	-42	93	i

Screening results from PubChem BioAssay.
